MARV entry inh: Marburg virus entry inhibition | 300,000 compounds, 1.8% hits | Marburg virus pseudotyped entry inhibition, cell reporter | Potency, µM (top dose mostly 37.8 µM), for inactives: top-dose activity change, negative = inhibition, usual class: inhibitors | AID 540276; calls by dose curve; tested in HEK293 cells; also: potency is read from the fitted curve at half-maximal effect
VACV mCherry inh: vaccinia inhibition (mCherry reporter). 310,000 compounds, 0.63% hits. Vaccinia virus mCherry reporter infection, fluorescence. Potency, µM (highest dose often 36.5 µM), inactives show at the highest dose activity change, negative = inhibition, hits mostly inhibitors; calls by dose curve; tested in A549 cells; also: potency is read from the fitted curve at half-maximal effect; nearly all actives have a fitted effect of over 35% in size
FMDV antiviral: antivirals against foot and mouth disease virus. AID 1159524. Potency, µM (highest dose often 57.9 µM), for the others: at the top dose activity change, negative = inhibition, usual class: inhibitors. FMDV antiviral cell-based qHTS. 410,000 compounds, 1.2% hits; calls by dose curve; tested in HEK293T cells; also: read-out not given here; potency is read from the fitted curve at half-maximal effect; nearly all actives have a fitted effect of over 45% in size
LASV entry inh: blocks Lassa virus binding to or entry into cells; Lassa virus pseudotype entry inhibition, cell reporter; Potency, µM (titrated, usually from 37.9 µM), without a hit: top-dose activity change, negative = inhibition, most hits filed as inhibitors; AID 540256; 300,000 compounds, 1.2% hits; calls by dose curve; tested in HEK293 cells; also: potency is read from the fitted curve at half-maximal effect; nearly all actives have a fitted effect of over 50% in size
Vaccinia Venus: inhibitors of vaccinia virus (Venus reporter); Vaccinia virus Venus reporter expression, fluorescence; 330,000 compounds, 0.46% hits; Potency, µM (highest dose often 36.5 µM), for the others: at the highest dose activity change, negative = inhibition, usual class: inhibitors; calls by dose curve; tested in A549 cells; also: potency is read from the fitted curve at half-maximal effect; nearly all actives have a fitted effect of over 30% in size
HCMV inh: human cytomegalovirus inhibition. HFF cells, HCMV-luciferase reporter, 72 h; stronger effect = lower value. activity change, negative = inhibition, % at 57.5 µM. 410,000 compounds, 4.5% hits. AID 1259415; in the data active = activity change below about -60%; inconclusive = no clear call, values can overlap the other calls; inactive = above about -39%
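Human foreskin fibroblasts infected with luciferase-reporter HCMV at MOI 1 PFU/cell, compounds at two doses. Luciferase measured 72 h post infection; normalized to buffer-only basal and Salinomycin (10uM) controls.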
An asterisk follows results filed as active; i = inactive; ? = inconclusive; / = not tested or not shown; ! = a repeat was not active; [ ] = dose if it differs, or a comment. In the library only some 6.5% were active in any assay of this set; here they are far more common. % is scaled to controls: 0 for no effect and ±100 for the full control effect.

SMILES	MARV entry inh	VACV mCherry inh	FMDV antiviral	LASV entry inh	Vaccinia Venus	HCMV inh
Cc1ccc(-c2cc(C(=O)NC3CCCC3)no2)cc1	10µM*	-7.6%	16.9%	-12.1%[46.1 µM]	-6.8%	54.8
CC(C)C(=O)NCC1CCC2(CCN(Cc3ccc(-c4cccc(Cl)c4)o3)CC2)O1 (stereo not given)	/	i	20.9%	/	-5.0%	/
COc1ccc(-n2ncc3c(N4CCN(Cc5ccccc5)CC4)ncnc32)cc1	?	?	35.5µM*	?	?	-95.1*
CCOc1ccc(CNC(=O)c2cc3c(=O)oc4ccc(C)cc4c3s2)cc1	14.3%[46.1 µM]	-3.4%	0.0%	9.2%[46.1 µM]	0.9%	-6.8
Cc1cccc(CN2C(=O)CC(c3ccc(Cl)cc3)c3c(C)nn(-c4nc(C)cc(C)n4)c32)c1 (stereo not given)	?	-6.9%	13.4%	-14.5%[46.1 µM]	-14.2%	-19.6
CCN(C(=O)C12CC3CC(CC(C3)C1)C2)C1CCS(=O)(=O)C1 (stereo not given)	1.1%	-15.6%	-11.3%	18.7%	-11.6%	-24.0
CC(=O)c1nnn(-c2nc(C#N)nc(N3CCOCC3)n2)c1C	/	16.3%	/	/	-8.1%	/
O=C(CCCN1C(=O)/C(=C\c2cccs2)SC1=S)Nc1ccccc1O	/	-14.9%	2.5%	/	-29.0%	-93.5*
CCN1c2ccccc2-c2nc(SCC(=O)Nc3c(C)cc(C)cc3C)ncc2S1(=O)=O	/	-25.9%	8.4%	-22.0%[46.1 µM]	-16.2%	-14.3
Cc1ccccc1-c1nc(-c2ccccn2)no1	?	0.3%	6.31µM*	1.26µM*	8.7%	-7.9
Cc1cc(C)n2c(SCC(=O)N3CCN(S(=O)(=O)c4ccc(Cl)cc4)CC3)nnc2n1	14.4%[46.1 µM]	-14.4%	5.9%	-11.5%	-14.6%	-73.2*
CC(NC(=O)CN1C(=O)COc2ccc(S(=O)(=O)N3CCCCCC3)cc21)c1ccccc1 (stereo not given)	10.3%[46.1 µM]	-4.9%	11.6%	0.7%[46.1 µM]	-7.5%	-7.3
O=C(/C=C/c1ccc2c(c1)OCO2)Nc1nc(-c2ccc(F)cc2F)cs1	3.1%	/	/	17.8%	/	/
COCCCNC(=O)c1ccc(-n2c(-c3ccccc3)cc3c2CCCCC3)cc1	/	-15.3%	-6.7%	-22.4%[46.1 µM]	-11.4%	?
CC(=O)Nc1ccc(-c2cn3ccsc3n2)cc1	-21.6%	-24.2%	43.1%	?	-2.8%	77.2
O=C(C[n+]1cccc(Cl)c1)c1ccc(F)cc1	/	17.2%	/	/	-8.8%	/
O=S1(=O)CCS(=O)(=O)C1c1ccccc1	?	11.2µM*	-25.8%	?	?	-16.3
Cc1ccc(-n2c(C)cc(C3=NNC(=NC4CC4)SC3)c2C)cc1C	/	/	17.8µM*	/	/	-99.5*
Cc1ncc2c(c1CNC(=O)c1ccsc1)CCN(C(=O)c1c(F)cccc1Cl)C2	/	32.5%	-8.3%	/	54.5%	/
COc1ccc(CC(=O)Nc2nc(C(C)(C)C)cs2)cc1	?	?	?	4.47µM*	-28.5%	?
Cc1ccc(-c2nc3ncccc3o2)cc1NC(=O)c1ccc(-c2cccc(Cl)c2C)o1	/	?	?	27.0%[46.1 µM]	?	-2.7
COc1ccc(NC(=O)CSC2=Nc3ccccc3N=C(c3ccc(F)cc3)C2)cc1OC	/	-15.5%	?	26.9%[46.1 µM]	-9.0%	-101.6*
Cc1ccc(C)c(Cn2c3ccccc3c3cnn(CC(=O)NCCCN4CCCCC4)c(=O)c32)c1	/	/	-21.6%	/	/	-79.2*
CN(C)CC/C=C1/c2ccccc2CS(=O)(=O)c2ccccc21	-2.3%[46.1 µM]	-6.4%	11.3%	25.6%[46.1 µM]	-1.0%	11.6
O=C(NCc1ccco1)C1CCN(C(=O)N2CCOc3ccccc32)CC1	/	-8.4%	-12.0%	20.7%[46.1 µM]	-10.8%	1.9
SMILES	MARV entry inh	VACV mCherry inh	FMDV antiviral	LASV entry inh	Vaccinia Venus	HCMV inh
O=C(CSc1nnc(SCc2ccc(Cl)cc2)s1)N/N=C/c1c[nH]c2ccccc12	?	?	?	?	11.2µM*	-7.3
O=C(CCCN1C(=O)/C(=C/c2cccs2)SC1=S)Nc1cc([N+](=O)[O-])ccc1O	/	/	-11.3%	/	/	-73.5*
CCN(CC)c1ccc(/C=C/c2ccc3ccc(OC)cc3[n+]2CC)cc1	/	/	7.94µM*	/	/	-96.9*
N=c1c2c(n(Cc3ccc(Br)cc3)c3c1CCC3)CCCC2	?	/	39.8µM*	?	/	-94.7*
C=C[C@@H]1c2cc(C)ccc2N(S(=O)(=O)c2ccc(C)cc2)[C@H](c2ccc(C(=O)OC)cc2)C1(C#N)C#N	/	i	/	/	-3.6%	/
Cc1cc2c(cc1C)C(=O)C(Br)=C(N)C2=O	-3.9%[46.1 µM]	?	25.2%	0.0%[46.1 µM]	-7.6%	-32.6
COc1ccc(-c2nnc(C3CCN(S(=O)(=O)c4ccc(C)c(C)c4)CC3)o2)cc1	8.6%[46.1 µM]	-22.3%	-28.1%	-18.8%[46.1 µM]	-20.1%	19.8
O=C(Nc1cccc(S(=O)(=O)N2CCCC2)c1)c1cc(-c2ccccn2)nc2ccccc12	7.94µM*	i	-27.3%	?	0.7%	4.5
CCN(CC)CCCNC(=O)c1oc2c(c1C)-c1nn(Cc3ccc(Cl)cc3)cc1CC2	/	-26.1%	-26.7%	-19.2%[46.1 µM]	-15.8%	-96.6*
CCCOc1ccc(C2c3c(-c4ccccc4O)n[nH]c3C(=O)N2CCc2ccccc2)cc1OCC (stereo not given)	?	?	-21.8%	?	?	-90.2*
Nc1ccc2nc(-c3ccccc3)sc2c1	?	-23.7%	10µM*	3.16µM*	-11.8%	-31.6
O=c1cnc2cncnc2n1Cc1ccccc1	/	/	-9.8%	/	/	/
Cc1ccccc1-n1nc(C)c2cc(C(=O)N3CCN(S(=O)(=O)c4ccc(F)cc4)CC3)sc21	20.6µM*!	/	?	?	/	-22.1
CS(=O)(=O)c1ccc(NC(=O)COc2ccccc2C(=O)Nc2ccccc2)cc1	/	-14.9%	/	/	-16.7%	/
Cc1nn(-c2ccccc2)c(C)c1/C=N/NC(=O)c1cc(-c2ccccc2)n[nH]1	?	-9.7%	-25.7%	?	-26.4%	-95.2*
ClCCN(CCCl)c1ccc(/C=C/c2sc3ccccc3[n+]2CCCCI)cc1	/	303.8%	/	/	i	/
Cc1cccc(N2CCN(C(=O)c3c(-c4ccccc4)noc3C)CC2)c1C	2.51µM*	?	?	?	-20.9%	-12.1
CCC(C)[C@H]1CNC(=S)N1CCc1cccc2ccccc12 (stereo not given in full)	/	?	-2.1%	/	-10.3%	21.5
Cc1cc(C)nc(N/C=C(\C#N)C(=O)c2cccc(CSc3ccccc3)c2)n1	/	-7.6%	/	/	-6.9%	/
c1ccc2c(c1)N1CCCN=C1N2CCN1CCCCC1	13µM*	/	-9.0%	-25.8%	/	?
Cc1nn(C)c(C)c1CNC(=O)c1cc2n(n1)C(C(F)(F)F)CC(c1cccs1)N2 (stereo not given)	-28.7%	-19.3%	/	-13.8%	-23.2%	-68.5*
Cc1ccc(C[n+]2c(-c3ccc(C)cc3)cc(-c3ccc(C)cc3)cc2-c2ccc(C)cc2)cc1	/	?	?	/	3.55µM*	/
O=C(CNC(=O)C1CC1)Nc1ccc(F)c(F)c1F	2.8%[46.1 µM]	-1.3%	10.0%	28.8%[46.1 µM]	-4.8%	43.8
CN(C)c1ccc(CNc2ncnc3sccc23)cc1	?	-24.0%	?	3.55µM*	-17.5%	-82.0*
CC(C)NC(=O)c1ccc(-n2c(-c3ccccc3)cc3c2CCCCC3)cc1	/	i	11.7%	17.0%[46.1 µM]	-3.7%	?
Clc1ccc(-c2nc(-c3ccncc3)no2)c(Cl)c1	/	/	35.1%	/	/	88.6

Screening data from PubChem BioAssay.
